Only some compounds are listed: those with a hit (about 3.8% of all), similar ones and a draw of the others.
PAFAH2 inh: inhibitors of human PAFAH2; inhibition, % at 3.39 µM; recombinant PAFAH2, FP-rhodamine activity probe, fluorescence polarization; actives 0.99% (n = 340,000); Q99487;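 active means inhibition above the mean over all tested compounds plus 3 SD, cut at about 30% in these data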;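 further: inhibitors block probe labeling of enzyme so polarization drops; 0% = enzyme with DMSO and 100% = wells lacking PAFAH2 protein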
Pemphigus Ab inh: inhibitors of pemphigus antibody binding to human desmoglein-3 | P32926 | DSG3-coupled beads, scFv-anti-DSG3-GFP binding, flow cytometry; hits give low values | binding (percent of control), % at 10 µM | actives 0.48% (n = 310,000);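 active means binding more than 3 SD below its plate's average and above zero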;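 further: hits lower antibody fragment binding to DSG3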
M18AAP inhibitor: blocks P. falciparum M18 aspartyl aminopeptidase; AID 1822; actives 1.2% (n = 290,000); inhibition, % at 7.35 µM; recombinant PfM18AAP, H-Glu-NHMec fluorogenic cleavage;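 active means inhibition above the campaign mean inhibition over all tested compounds plus 3 SD, cut at about 28% in these data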;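 further: 0% = plate median of test compound wells and 100% = 2 mM ZnCl2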
pPAFAH FP inh: inhibitors of human plasma PAF acetylhydrolase (pPAFAH). actives 1.5% (n = 330,000). recombinant pPAFAH, FP-rhodamine probe fluorescence polarization. AID 463082. inhibition, % at 3.39 µM;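 active means inhibition above the mean inhibition across the screen plus 3 SD, cut at about 25% in these data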;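 further: inhibitors block binding of the rhodamine activity-based probe so polarization drops; 0% = enzyme with DMSO and 100% = wells lacking pPAFAH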
PAFAH1B2 inh: inhibitors of human PAFAH1B2. recombinant PAFAH1B2, FP-rhodamine activity probe, fluorescence polarization. inhibition, % at 3.39 µM. actives 1.2% (n = 340,000). AID 492953;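 active means inhibition above the mean of all tested compounds plus 3 SD, cut at about 24% in these data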;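 further: 0% = enzyme with DMSO and 100% = wells lacking PAFAH1B2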
Target sequence (P68402 whole entry, looked up): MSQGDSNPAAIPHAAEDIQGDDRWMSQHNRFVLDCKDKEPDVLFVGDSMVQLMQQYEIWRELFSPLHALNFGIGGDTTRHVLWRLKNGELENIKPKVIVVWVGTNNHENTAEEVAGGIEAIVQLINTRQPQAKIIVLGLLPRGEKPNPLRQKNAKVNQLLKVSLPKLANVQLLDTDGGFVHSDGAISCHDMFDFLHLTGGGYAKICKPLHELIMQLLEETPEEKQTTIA
PAFAH1B3 FP inh: PAFAH1B3 (human) inhibition. Q15102. actives 0.28% (n = 340,000). AID 492972. recombinant PAFAH1B3, FP-rhodamine probe, fluorescence polarization. inhibition, % at 3.39 µM;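 active means inhibition above the screen-wide average of all tested compounds plus 3 SD, cut at about 25% in these data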;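 further: 0% = enzyme with DMSO only and 100% = wells lacking PAFAH1B3 protein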
Target sequence (Q15102 whole entry, looked up): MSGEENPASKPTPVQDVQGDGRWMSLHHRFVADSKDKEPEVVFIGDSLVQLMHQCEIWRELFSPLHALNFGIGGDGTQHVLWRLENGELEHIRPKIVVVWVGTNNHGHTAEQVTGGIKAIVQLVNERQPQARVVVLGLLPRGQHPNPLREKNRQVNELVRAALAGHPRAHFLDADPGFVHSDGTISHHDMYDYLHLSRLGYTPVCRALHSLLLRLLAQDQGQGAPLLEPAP
The depositor's hits bear a star; nt = no result given.

SMILES	PAFAH2 inh	Pemphigus Ab inh	M18AAP inhibitor	pPAFAH FP inh	PAFAH1B2 inh	PAFAH1B3 FP inh
O=S(=O)(NC1C2CC3CC(C2)CC1C3)c1ccccc1 (centres undefined)	8	99	nt	2	26*	5
O=C(c1cc(COc2ccc(F)cc2F)on1)N1CCN(C2CCCC2)C(=O)C1	4	100	0	1	4	4
O=C1C=CC(=C(c2ccc(O)cc2)c2ccc(O)cc2)C=C1	-1	nt	nt	5	24*	10
CCOc1ccc(Nc2nc(Cc3nnc(SCC(=O)NCc4ccco4)n3CC)cs2)cc1	5	97	30*	3	1	7
Clc1nssc1=Nc1ccc(Br)cc1	2	nt	20	nt	6	7
CCc1ccc(C(=O)CSc2ncn[nH]2)cc1	3	113	28*	0	-2	7
CCN(CC)c1ccc(C(=O)OCC(=O)NC(C)(C)C)cc1	81*	105	-1	34*	7	4
CCCCCC#CCC#CCC#CCC#CCCCC(=O)O	nt	nt	-2	61*	nt	nt
O=C(O)c1[nH]c2ccc(Br)cc2c1CCN1C(=O)c2cccc([N+](=O)[O-])c2C1=O	5	99	4	12	53*	2
CCOc1ccc(NC(=O)CSc2ncn[nH]2)c([N+](=O)[O-])c1	1	106	30*	-2	0	-4
CCN1C(=O)N(C)[C@@H](c2ccccc2)C(C(C)=O)=C1C	3	107	nt	-6	-2	5
O=[N+]([O-])c1cc2oc3c(c2c(C=NCc2ccncc2)c1O)CCCC3	37*	117	15	nt	8	26*
CCN(CC)c1ccc(/C=N/NC(=O)c2nnn(-c3nonc3N)c2C(C)C)c(O)c1	11	118	12	28*	13	12
Cc1ccc(NC(=O)Cc2nc(CCl)cs2)cc1	23	109	0	32*	5	-3
COc1ccc(NC(=O)C2CC(=O)N(CCc3ccc(F)cc3)C2)c(OC)c1 (centres undefined)	-2	102	-21	4	2	11
O=C1CC(c2cccc(Cl)c2)c2cc3c(cc2N1)CCC3 (centres undefined)	7	108	7	28*	-1	1
N#C/C(=C\c1ccc(N2CCOCC2)o1)C(=O)NC1CCCCC1	2	102	7	-2	24*	3
O=C(N/N=C/C(Br)=C/c1ccccc1)c1cnccn1	7	113	2	3	4	-1
COC(=O)c1sc(-c2ccc(Cl)cc2)cc1NC(=O)COCC(=O)O	1	nt	-1	15	43*	3
CN(C(=O)CSc1nc(N)cc(N)n1)C1CCS(=O)(=O)C1 (centres undefined)	6	108	2	3	0	8
Cc1nc(SCc2nc3c([N+](=O)[O-])cccc3[nH]2)c2oc3ccccc3c2n1	0	32*	nt	3	-2	-1
CNC(=S)NNC(=O)CSCc1c(Cl)cccc1Cl	nt	94	20	8	nt	nt
Cc1ccccc1NC(=O)CC(C)S(=O)(=O)c1ccc2c(c1)NC(=O)CO2 (centres undefined)	-1	nt	-4	0	2	8
N/C(=N\OC(=O)CCCOc1ccccc1)c1ccc(Br)cc1	4	99	-8	0	81*	3
O=C(c1ccc(N2C(=O)c3ccccc3C2=O)cc1)N1CCN(S(=O)(=O)c2ccccc2F)CC1	nt	96	nt	nt	nt	nt
SMILES	PAFAH2 inh	Pemphigus Ab inh	M18AAP inhibitor	pPAFAH FP inh	PAFAH1B2 inh	PAFAH1B3 FP inh
CN(C)c1ccc(/C=N/NC(=O)c2nnn(-c3nonc3N)c2COc2ccc(F)cc2)cc1	-13	77*	-1	-2	-2	-7
CC(=O)N(Nc1ccccc1)c1ccccc1	-8	67*	-6	2	8	4
COc1ccc(NC(=O)c2ccco2)cc1NC(=O)c1ccccc1F	-5	85*	-9	0	5	-1
O=C(Nc1ccc(Br)cc1)c1cccc(N2C(=O)C3C4CCC(C4)C3C2=O)c1 (centres undefined)	1	99	4	4	0	1
CC(C)(C)c1[nH]nc2c1C(C1C=CCCC1)C(C#N)=C(N)O2 (centres undefined)	7	100	2	-3	27*	-3
O=C(NCc1ccccc1)C1(c2cccc(F)c2)CCCC1	10	110	-1	-5	26*	7
COc1ccc(CCNC(=O)COC(=O)COc2ccc(Cl)cc2)cc1OC	0	100	1	7	6	6
CC(C)Cc1nn2c(=O)cc(CSCC(=O)Nc3ccccc3F)nc2s1	6	102	6	7	5	17
CC[n+]1c(C)sc2sc3ccccc3c21	nt	nt	60*	2	nt	nt
Cc1ccc(-c2cn(-c3ccccc3)c(SCC(N)=O)n2)cc1C	8	97	0	30*	-4	2
CCCCS/C(N)=N/N=C/c1cc(C)ccc1O	-1	99	29*	-5	2	-1
C[C@H](NC(=O)C1CCN(S(=O)(=O)c2ccccc2)CC1)C(=O)NCc1cccnc1	nt	104	nt	nt	nt	nt
CC[C@@H]1C=C(C(=O)O)[C@H](c2ccc(Cl)cc2)N1S(=O)(=O)c1ccc(C)cc1	-2	95	nt	3	19	15
O=C(COc1ccc(Cl)cc1)Nc1ccc(N2CCN(C(=O)c3ccco3)CC2)cc1	11	72*	4	17	-1	9
NC(=O)COC(=O)CCCc1c[nH]c2ccccc12	7	103	-4	4	1	7
CC(C)(C)NC(=O)C(Cc1ccccc1)N1C(=O)c2ccccc2C1=O (centres undefined)	-1	90	4	4	6	14
Nc1nc(-c2ccc(F)cc2)cs1	-11	97	-1	-2	55*	-2
CC(=O)NC1C(=O)N(CCN2CCOCC2)c2ccc(Br)cc21 (centres undefined)	-8	96	30*	0	-1	8
Cc1ccc(S(=O)(=O)Oc2cccc([N+](=O)[O-])c2)cc1	1	114	nt	nt	25*	-2
NSc1nc(N)c2nc(-c3ccccc3)c(-c3ccccc3)nc2n1	2	67*	14	-3	15	1
C/C(CC(=O)c1ccccc1)=N\NC(=O)CC#N	5	120	16	0	1	1
CC1CCN(C(=S)Nc2ccc3nc4n(c(=O)c3c2)CCCCC4)CC1	-6	109	2	7	24*	6
